# A number with no mark means an inactive call.
# Experiments:
# Test in all cases: log2 ratio of Biotin-Ahx-Ub-VS probe labelling (fragment/DMSO); higher = less target engagement (more negative = stronger competition), active = hit call of the paper (q ≤ 0.05, log2 ratio ≤ -1)
# Conditions in all cases: compound concentration: 200 uM; treatment time: 3 h
# [1] = molecular target: T1, USP19 (UniProt O94966)
# T1 sequence (whole entry): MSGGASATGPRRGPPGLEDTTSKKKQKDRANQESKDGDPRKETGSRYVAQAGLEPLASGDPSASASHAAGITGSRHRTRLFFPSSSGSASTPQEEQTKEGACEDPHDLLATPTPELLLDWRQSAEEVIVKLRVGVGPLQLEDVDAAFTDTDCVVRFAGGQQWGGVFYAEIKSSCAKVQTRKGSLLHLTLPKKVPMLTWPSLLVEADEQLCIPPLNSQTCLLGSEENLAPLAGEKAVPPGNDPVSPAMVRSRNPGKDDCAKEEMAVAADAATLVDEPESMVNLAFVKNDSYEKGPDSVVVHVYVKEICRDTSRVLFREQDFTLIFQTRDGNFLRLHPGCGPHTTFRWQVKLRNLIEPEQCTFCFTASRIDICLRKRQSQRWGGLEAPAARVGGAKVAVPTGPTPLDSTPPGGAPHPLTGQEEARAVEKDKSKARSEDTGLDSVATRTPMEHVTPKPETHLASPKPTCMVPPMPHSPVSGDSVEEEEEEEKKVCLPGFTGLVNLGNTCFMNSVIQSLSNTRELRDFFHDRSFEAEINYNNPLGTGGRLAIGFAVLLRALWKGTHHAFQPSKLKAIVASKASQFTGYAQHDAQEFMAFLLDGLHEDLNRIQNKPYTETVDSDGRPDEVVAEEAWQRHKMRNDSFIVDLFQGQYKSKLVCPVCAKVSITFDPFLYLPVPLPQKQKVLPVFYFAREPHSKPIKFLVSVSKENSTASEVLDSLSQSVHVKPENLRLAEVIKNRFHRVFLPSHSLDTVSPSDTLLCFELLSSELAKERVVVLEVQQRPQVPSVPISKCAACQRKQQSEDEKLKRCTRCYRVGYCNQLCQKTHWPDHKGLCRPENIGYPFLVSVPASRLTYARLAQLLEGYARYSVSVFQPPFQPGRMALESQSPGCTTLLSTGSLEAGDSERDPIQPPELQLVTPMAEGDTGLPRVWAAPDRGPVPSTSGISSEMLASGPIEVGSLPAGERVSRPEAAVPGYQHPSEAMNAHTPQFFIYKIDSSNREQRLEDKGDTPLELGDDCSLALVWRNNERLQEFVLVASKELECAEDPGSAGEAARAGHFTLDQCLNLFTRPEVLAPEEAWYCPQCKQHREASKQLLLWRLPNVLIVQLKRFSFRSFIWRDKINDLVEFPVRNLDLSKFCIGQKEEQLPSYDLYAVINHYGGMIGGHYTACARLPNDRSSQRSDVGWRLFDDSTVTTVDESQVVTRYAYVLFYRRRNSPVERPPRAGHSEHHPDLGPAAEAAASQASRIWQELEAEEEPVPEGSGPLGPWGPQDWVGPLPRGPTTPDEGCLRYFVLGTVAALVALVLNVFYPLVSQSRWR
# Method in brief: (§1)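 Average log2 ratios of fragment over vehicle were obtained by unpaired t-test from global-median-normalised Spectronaut label-free quantities. Proteins with ≥2 unique peptides were included. HEK293T lysate (495 µg per sample) was treated in triplicate with fragment at 200 µM or vehicle for 3 h, then with Biotin-Ahx-Ub-VS at 0.5 µM final for 1 h, and labelled DUBs were NeutrAvidin-enriched and run by diaPASEF LC-MS/MS.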
# [2] = molecular target: USP24 (UniProt Q9UPU5)
# Method in brief: as §1
# [3] = molecular target: T2, USP25 (UniProt Q9UHP3)
# T2 sequence (whole entry): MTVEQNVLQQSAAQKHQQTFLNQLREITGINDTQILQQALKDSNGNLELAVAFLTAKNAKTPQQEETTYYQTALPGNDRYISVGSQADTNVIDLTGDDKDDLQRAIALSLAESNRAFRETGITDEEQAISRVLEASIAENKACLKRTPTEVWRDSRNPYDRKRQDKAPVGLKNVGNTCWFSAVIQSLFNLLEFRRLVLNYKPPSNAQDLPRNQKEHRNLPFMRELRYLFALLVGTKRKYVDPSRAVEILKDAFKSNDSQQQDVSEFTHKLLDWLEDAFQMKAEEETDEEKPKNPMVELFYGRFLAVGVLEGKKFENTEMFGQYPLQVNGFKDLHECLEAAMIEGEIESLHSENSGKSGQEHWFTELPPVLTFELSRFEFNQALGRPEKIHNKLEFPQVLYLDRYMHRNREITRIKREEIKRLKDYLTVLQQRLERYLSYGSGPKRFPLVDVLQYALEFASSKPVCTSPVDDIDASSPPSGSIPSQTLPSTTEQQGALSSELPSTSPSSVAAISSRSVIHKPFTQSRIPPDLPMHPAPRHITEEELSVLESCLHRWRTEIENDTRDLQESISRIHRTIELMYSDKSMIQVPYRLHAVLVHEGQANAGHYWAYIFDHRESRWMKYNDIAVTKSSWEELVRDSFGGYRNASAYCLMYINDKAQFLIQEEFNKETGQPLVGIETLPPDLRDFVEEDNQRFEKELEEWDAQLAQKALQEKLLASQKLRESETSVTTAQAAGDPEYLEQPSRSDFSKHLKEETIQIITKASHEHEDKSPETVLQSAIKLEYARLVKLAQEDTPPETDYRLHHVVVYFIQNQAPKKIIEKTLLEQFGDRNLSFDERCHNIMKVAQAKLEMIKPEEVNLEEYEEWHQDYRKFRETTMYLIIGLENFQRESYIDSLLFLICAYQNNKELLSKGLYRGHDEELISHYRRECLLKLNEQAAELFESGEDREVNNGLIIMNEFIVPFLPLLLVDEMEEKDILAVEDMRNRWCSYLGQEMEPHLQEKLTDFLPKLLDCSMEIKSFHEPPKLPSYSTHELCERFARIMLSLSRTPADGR
# Method in brief: as §1
# [4] = molecular target: T3, USP28 (UniProt Q96RU2)
# T3 sequence (whole entry): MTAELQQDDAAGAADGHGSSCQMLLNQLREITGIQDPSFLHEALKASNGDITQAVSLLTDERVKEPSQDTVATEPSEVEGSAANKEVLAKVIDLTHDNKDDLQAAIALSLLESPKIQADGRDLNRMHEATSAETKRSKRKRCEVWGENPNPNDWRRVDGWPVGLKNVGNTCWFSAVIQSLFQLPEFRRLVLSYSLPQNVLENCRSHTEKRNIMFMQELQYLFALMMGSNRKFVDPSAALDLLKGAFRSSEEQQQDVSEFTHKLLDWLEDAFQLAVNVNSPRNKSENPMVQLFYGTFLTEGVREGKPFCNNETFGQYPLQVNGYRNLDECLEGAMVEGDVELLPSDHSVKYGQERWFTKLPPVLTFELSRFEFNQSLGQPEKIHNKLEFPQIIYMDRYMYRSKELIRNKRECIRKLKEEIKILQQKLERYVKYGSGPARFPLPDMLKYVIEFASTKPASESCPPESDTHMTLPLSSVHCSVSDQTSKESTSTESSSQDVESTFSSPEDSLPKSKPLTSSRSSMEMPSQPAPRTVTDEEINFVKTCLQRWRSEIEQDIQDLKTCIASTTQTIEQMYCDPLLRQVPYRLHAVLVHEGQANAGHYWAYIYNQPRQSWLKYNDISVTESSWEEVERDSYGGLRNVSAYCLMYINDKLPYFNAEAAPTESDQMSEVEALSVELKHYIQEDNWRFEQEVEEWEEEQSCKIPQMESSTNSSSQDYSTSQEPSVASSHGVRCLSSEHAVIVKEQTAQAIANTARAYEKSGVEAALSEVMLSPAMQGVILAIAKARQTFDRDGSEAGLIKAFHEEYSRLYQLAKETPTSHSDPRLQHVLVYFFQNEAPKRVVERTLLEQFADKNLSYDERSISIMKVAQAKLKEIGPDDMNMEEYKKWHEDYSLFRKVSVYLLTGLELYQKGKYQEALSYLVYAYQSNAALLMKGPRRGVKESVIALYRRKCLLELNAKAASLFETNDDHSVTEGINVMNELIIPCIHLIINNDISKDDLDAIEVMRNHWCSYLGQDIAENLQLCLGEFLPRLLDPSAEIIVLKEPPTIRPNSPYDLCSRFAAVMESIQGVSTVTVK
# Method in brief: as §1
# Chain of USP24 (Q9UPU5 whole entry): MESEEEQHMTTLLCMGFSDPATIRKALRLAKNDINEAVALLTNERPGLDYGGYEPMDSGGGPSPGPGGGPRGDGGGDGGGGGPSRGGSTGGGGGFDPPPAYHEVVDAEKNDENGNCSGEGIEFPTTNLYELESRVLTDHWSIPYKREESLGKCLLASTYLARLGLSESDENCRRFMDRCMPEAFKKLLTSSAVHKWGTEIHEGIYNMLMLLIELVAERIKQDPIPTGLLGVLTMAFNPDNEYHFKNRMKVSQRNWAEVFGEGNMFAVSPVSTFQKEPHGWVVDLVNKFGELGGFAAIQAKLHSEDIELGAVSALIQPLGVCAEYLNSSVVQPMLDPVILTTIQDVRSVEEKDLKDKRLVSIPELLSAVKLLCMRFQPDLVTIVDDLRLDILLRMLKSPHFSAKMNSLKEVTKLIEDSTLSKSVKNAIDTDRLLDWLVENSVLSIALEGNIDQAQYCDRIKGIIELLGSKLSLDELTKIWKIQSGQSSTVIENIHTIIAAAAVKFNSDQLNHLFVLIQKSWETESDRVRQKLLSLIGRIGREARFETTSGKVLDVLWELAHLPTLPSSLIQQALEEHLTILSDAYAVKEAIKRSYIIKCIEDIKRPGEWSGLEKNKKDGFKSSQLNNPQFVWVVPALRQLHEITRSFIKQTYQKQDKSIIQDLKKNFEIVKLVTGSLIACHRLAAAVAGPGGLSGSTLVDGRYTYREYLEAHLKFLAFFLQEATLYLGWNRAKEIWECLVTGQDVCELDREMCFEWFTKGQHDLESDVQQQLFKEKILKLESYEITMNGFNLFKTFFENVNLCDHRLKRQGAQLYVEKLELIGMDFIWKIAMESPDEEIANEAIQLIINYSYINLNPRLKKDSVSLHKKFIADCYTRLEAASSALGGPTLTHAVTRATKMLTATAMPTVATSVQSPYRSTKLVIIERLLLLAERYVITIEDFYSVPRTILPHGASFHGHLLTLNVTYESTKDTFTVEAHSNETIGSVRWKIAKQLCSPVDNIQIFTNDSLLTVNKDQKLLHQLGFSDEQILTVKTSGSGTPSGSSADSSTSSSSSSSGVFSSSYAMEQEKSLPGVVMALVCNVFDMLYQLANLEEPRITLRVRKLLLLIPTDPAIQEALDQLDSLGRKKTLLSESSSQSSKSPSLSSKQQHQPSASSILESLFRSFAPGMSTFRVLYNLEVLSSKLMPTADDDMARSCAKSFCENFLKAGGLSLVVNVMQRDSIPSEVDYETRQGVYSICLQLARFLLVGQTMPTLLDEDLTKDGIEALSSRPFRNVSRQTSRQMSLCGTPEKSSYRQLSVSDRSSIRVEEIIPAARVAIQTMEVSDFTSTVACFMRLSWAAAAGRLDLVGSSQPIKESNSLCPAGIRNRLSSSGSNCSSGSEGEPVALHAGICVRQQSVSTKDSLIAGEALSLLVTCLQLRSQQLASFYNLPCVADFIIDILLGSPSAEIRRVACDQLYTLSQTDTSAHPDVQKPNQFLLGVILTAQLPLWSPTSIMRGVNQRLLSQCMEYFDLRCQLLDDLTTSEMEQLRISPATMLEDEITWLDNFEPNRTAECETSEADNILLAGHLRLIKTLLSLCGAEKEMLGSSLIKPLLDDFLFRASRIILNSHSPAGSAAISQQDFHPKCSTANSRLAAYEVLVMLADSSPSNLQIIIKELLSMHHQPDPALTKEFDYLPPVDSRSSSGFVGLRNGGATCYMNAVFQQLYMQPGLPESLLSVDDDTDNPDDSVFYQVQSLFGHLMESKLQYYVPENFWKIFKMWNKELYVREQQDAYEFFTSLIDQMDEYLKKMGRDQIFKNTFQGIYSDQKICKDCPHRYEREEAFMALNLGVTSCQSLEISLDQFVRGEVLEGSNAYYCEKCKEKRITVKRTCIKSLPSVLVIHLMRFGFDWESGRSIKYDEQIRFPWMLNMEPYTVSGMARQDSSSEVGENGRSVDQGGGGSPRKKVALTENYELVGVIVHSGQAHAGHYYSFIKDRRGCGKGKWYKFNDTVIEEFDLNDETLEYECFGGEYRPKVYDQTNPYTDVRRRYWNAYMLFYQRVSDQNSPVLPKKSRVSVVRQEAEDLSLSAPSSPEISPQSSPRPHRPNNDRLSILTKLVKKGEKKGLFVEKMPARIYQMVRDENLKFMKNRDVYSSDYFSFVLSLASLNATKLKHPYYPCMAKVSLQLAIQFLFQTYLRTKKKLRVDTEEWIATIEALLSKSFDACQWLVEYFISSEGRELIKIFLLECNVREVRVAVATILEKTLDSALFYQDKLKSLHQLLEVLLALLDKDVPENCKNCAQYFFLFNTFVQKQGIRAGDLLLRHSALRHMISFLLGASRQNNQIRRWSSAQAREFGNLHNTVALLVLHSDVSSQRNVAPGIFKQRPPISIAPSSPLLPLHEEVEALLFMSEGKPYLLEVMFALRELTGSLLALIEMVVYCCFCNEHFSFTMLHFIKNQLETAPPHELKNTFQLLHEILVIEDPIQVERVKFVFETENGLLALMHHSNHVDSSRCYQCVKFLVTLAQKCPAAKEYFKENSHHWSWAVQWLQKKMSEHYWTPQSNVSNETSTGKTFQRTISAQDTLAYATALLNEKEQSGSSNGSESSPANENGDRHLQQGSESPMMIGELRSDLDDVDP
structure (smiles),measurement,setting,value
CN(C)C(=O)c1ccc(NC(=O)CCl)cc1,log2 ratio of Biotin-Ahx-Ub-VS probe labelling,[1],-0.166
same,log2 ratio of Biotin-Ahx-Ub-VS probe labelling,[2],-0.00912
same,log2 ratio of Biotin-Ahx-Ub-VS probe labelling,[3],-1.1 (active)
same,log2 ratio of Biotin-Ahx-Ub-VS probe labelling,[4],-1.47 (active)

# From the supplement of paper PMC11732987, “Enantioselective OTUD7B fragment discovery through chemoproteomics screening and high-throughput optimisation” (Communications Chemistry, 2025)
